Hit rate of the full screen: of about 96,000 compounds, about 20,000 (21%) were called active. Only a sample is shown. Values without a mark were called inactive.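 The calls were made as follows: active = CYP2C19 inhibition above a set limit at 5 µM in the primary screen (cut at about 50% in these data); inactive = the rest.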

In the assay the target is Cytochrome P450 2C19 (Homo sapiens) (UniProt P33261). Kind of assay: blockers of cytochrome P450 2C19 activity – biochemical, luminescence, ADME assay, primary screen (AID 778).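 Also: plate controls were negative control wells for no effect and 2.5 mM tranylcypromine positive control for full effect.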 To be noted: CYP2C19 Supersomes, luciferin-H EGE luminescence, 30 min; at 5 µM; hits give high values.
Sequence of Cytochrome P450 2C19 (Homo sapiens) (P33261 whole entry, looked up): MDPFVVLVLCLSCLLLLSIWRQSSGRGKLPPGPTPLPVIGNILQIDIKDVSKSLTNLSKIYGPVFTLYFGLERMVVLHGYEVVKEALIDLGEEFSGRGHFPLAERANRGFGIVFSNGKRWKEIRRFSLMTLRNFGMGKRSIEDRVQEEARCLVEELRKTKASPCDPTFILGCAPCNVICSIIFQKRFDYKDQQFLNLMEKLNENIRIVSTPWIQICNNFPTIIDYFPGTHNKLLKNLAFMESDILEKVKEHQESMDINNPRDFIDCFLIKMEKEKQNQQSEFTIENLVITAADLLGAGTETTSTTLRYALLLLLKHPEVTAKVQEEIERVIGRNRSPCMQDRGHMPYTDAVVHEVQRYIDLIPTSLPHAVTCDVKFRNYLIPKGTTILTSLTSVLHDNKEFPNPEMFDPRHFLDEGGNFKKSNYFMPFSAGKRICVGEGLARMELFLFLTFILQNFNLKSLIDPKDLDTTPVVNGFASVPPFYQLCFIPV
Take `COc1cc(OC)nc(NC(=O)CCl)n1`: the inhibition (as a rule, the relative decrease from the control value, in per cent) is -19.8%.

Consider `CC1(C)CC(=O)C=C(NCCN2CCNCC2)C1`, for which the inhibition was -7.9%. In the case of `COc1ccc2oc(C)c(NC(C)=O)c2c1` it was 13.5%. In the case of `COc1ccc(C(=O)Cc2cnn(-c3ccccc3)c2)c(O)c1` it was 24.9%. In the case of `O=C(c1ccc(F)cc1)c1c[nH]c(C(=O)NCc2cccnc2)c1` it was 65.3% (active); in that of `Cc1nc(NC(=O)CCC(=O)O)sc1C(=O)N(C)C`, -12.7%; in that of `CCN(CC)C(=O)CSc1nnc(-c2cnccn2)n1-c1ccc(C)cc1`, -1.8%. Turning to `Cc1ccc2nc(SC(C)C(=O)NCc3ccco3)[nH]c2c1` (centres undefined), the inhibition is 19.9%. In the case of `CN1CCN(S(=O)(=O)c2ccc(NC(=O)C3CCCO3)cc2)CC1` (centres undefined) it was 3.5%; in that of `CCOc1ccc(S(=O)(=O)N(CC(=O)O)c2ccccc2)cc1`, 2.3%; in that of `C=CCn1c(SCC(=O)NCc2ccccc2)nnc1-c1cc(Br)ccc1O`, 91.6% (active).

Turning to `CCCc1cc(=O)oc2c(C)c(O)c(CN3CCCCC3)cc12`, the inhibition is 44.5%. For `COc1ccccc1NC(=O)C1=C(C)Nc2ncnn2C1c1ccc(C)o1` (centres undefined) the value was 8.6%; for `COc1ccc(C(c2nnnn2C2CCCCC2)N2CCN(c3ccccc3F)CC2)cc1` (centres undefined), 80.6% (active); for `O=C(c1cccc(F)c1)N1CCN(c2ccc([N+](=O)[O-])c(N3CCCCC3)c2)CC1`, 49%.

Regarding `O=C(CN1C(=O)COc2ccccc21)Nc1ccc(F)cc1`, the inhibition is 33.4%. In the case of `CC(=O)Oc1cccc(N2C(=O)CC(Nc3ccc(N4CCOCC4)cc3)C2=O)c1` (centres undefined) it was 18.5%. In the case of `CCOC(=O)N1CCN(C(=O)CNC(=O)Cc2ccc(Cl)cc2)CC1` it was 5.9%; in that of `O=C1CCCc2c1[nH]c1ccc(Br)cc21`, 15.9%; in that of `N#Cc1ccc(C(c2nnnn2CCc2ccccc2)N2CCCCCC2)cc1` (centres undefined), 20.5%. For `COc1cc(Cl)c(S(=O)(=O)N2CCN(Cc3ccc4c(c3)OCO4)CC2)cc1Cl` the value was 36.2%; for `CCOC(=O)N1CCN(C(=O)c2ccc(S(=O)(=O)c3ccc(C)cc3)c(NC(C)=O)c2)CC1`, 5.6%.

Turning to `CCN(CC(=O)Nc1ccc2c(c1)OCCO2)Cc1cc(=O)oc2cc(C)c(C)cc12`, the inhibition was 88.4% (active). In the case of `Cc1ccnc(-n2sc3ccccc3c2=O)n1` it was 9.8%; in that of `Cn1cc(S(=O)(=O)N2CCC(Cc3ccccc3)CC2)c(=O)n(C)c1=O`, 69.7% (active). In the case of `Cc1cc2ncn(CCCCOc3ccccc3)c2cc1C` it was 40.1%.

Regarding `CCOc1ccccc1C1C(C(=O)OC)=CN(C)C=C1C(=O)OC`, the inhibition was 33.6%. In the case of `COc1cc(C2C(C(=O)c3ccc(C)o3)=C(O)C(=O)N2Cc2cccnc2)ccc1O` (centres undefined) it was -12.6%; in that of `CC(Sc1nncs1)C(=O)NCc1ccc2c(c1)OCO2` (centres undefined), 75.7% (active). As for `O=C(Cn1cc2c(n1)CCCCC2)NCCN1CCOCC1`, the inhibition is -10.3%. As for `CCCCc1nc2ccccc2c(=O)n1NC(=O)c1c(O)c2cccc3c2n(c1=O)CC3`, the inhibition was 8%. On to `COc1ccc(OC)c(C(=O)CSc2nnc(-c3cccs3)o2)c1`, for which the inhibition was 54.9% (active). For `CC1(C)Oc2ccc3ccc(=O)oc3c2/C(=C/NCCO)C1=O` the value was -7.3%; for `COc1cc(-c2nc(-c3ccncc3)no2)cc(OC)c1OC`, 83.6% (active). On to `O=C(CCN1C(=O)c2ccccc2C1=O)NCCN1CCOCC1`, for which the inhibition is -17.4%. For `COc1ccc(OCCCON2C(=O)c3ccccc3C2=O)cc1` the value was 26.4%; for `CC(C)NC(=O)NC(=O)COC(=O)c1ccc(NC(=O)CC#N)cc1`, 0.7%; for `CC(C)Cc1nc(N2CCOCC2)c(C#N)c2c1CCC2`, 39.8%. In the case of `CCC(c1nnnn1Cc1ccco1)N(CCc1ccccc1)Cc1cc2ccc(OC)cc2[nH]c1=O` (centres undefined) it was 92.2% (active); in that of `Cc1cccc(NC(=O)c2ccccc2NC(=O)C(C)(C)C)n1`, 30.7%. Regarding `CCOC(=O)C1CCCN(C(=O)c2cncc(Br)c2)C1` (centres undefined), the inhibition was 82.7% (active). In the case of `CCOc1ccc(OCc2ccc(C(=O)Nc3cccc(C)n3)o2)cc1` it was 35.8%; in that of `CCn1nnc(NC(=O)c2cc(Cl)c(OC)c(Cl)c2)n1`, 61.3% (active). For `COc1cc(OC)cc(C(=O)NC2CCN(C(=O)N3c4ccccc4Sc4ccccc43)CC2)c1` the value was 5.8%; for `COc1ccccc1-c1n[nH]c2c1[C@H](C)CC[C@H]2C(C)C`, 21%; for `CS(=O)(=O)N(CC(=O)N1CCOCC1)c1ccc2c3c(cccc13)CC2`, 32.7%. In the case of `Cc1cccc(C)c1NC(=O)CCS(=O)(=O)c1cccc2nsnc12` it was 10.7%; in that of `OCCN(Cc1ccccc1)Cc1ccc(Cl)cc1`, 100% (active); in that of `Cc1noc(C)c1S(=O)(=O)NCCc1ccc(S(N)(=O)=O)cc1`, -13.5%.

For `C=CCNC(=O)CCCC(=O)NCC=C`, the inhibition was 0.1%.

Consider `Fc1ccccc1OCCSc1nc2ccccc2o1`, for which the inhibition is 46.8%. In the case of `COc1ccc(CCNC(=O)c2ccco2)cc1` it was 55.3% (active); in that of `N#Cc1c(N)sc2c1CCN(C(=O)OCc1ccccc1)C2`, 92.8% (active); in that of `COC(=O)C1=C(C)NC2=C(C(=O)c3ccccc32)C1c1ccc(-c2ccc(C(=O)O)cc2)o1` (centres undefined), 44.5%. In the case of `CCOC(=O)Cc1csc(NC(=O)CN(C)S(=O)(=O)c2ccc3c(c2)CCC(=O)N3)n1`, the inhibition was -17.1%. `O=C(Cn1nnc(-c2ccccc2)n1)NCc1ccccc1`: the inhibition is 45.4%.

Turning to `C=CCn1c(COc2cccc3cccnc23)nnc1SCC(=O)OC`, the inhibition was 26.2%. For the compound `Cc1cccc(-n2ncc(C#N)c2-n2cccc2)c1`, the inhibition is 21.9%.

Take `COc1ccc(NC(=O)Cn2nnc(C(=O)NCCc3ccc(OC)c(OC)c3)c2N)cc1`: the inhibition is 4.1%. Regarding `COc1cc(OC)c(-n2c(C)cc(C=O)c2C)cc1Cl`, the inhibition was 93.2% (active). `CCOc1ccc(NC(=O)N2CC=C(n3c(=O)[nH]c4ccccc43)CC2)cc1`: the inhibition was 11.1%. Regarding `CCOc1ccc2[nH]c(=O)c(C(c3nnnn3CCOC)N3CCOCC3)cc2c1` (centres undefined), the inhibition is 11.5%. In the case of `COc1ccccc1-c1cc(C(=O)NCCCn2ccnc2)no1` it was 78.5% (active); in that of `O=C1CSC(c2ccc(Cl)cc2)N1` (centres undefined), 13.7%. For `Cc1cc(C(=O)N2CCN(c3ccccn3)CC2)c(C)o1` the value was 56.8% (active); for `CCOc1ccc2cc(C#N)c(SCC(=O)OC)nc2c1`, 4.1%; for `Cc1ccc2cc3cc(C(=O)N4CCCCCC4)oc3nc2c1`, 19.1%. In the case of `C=CCN1C(=O)C(O)(CC(=O)c2ccc(Cl)cc2)c2ccccc21` (centres undefined), the inhibition was 89.1% (active). For `CCOC(=O)c1cnc(SCC(=O)NCc2ccco2)nc1N` the value was -1.2%; for `Cc1cc(NC(=O)c2cc(-c3cccs3)on2)nn1Cc1ccc(Cl)cc1`, 2%. In the case of `CCn1c(SCC(=O)c2ccc3ccccc3c2)nnc1-c1cccs1` it was 15.7%; in that of `CC(C)C(=O)Nc1cccc(NC(=S)NC(=O)C(c2ccccc2)c2ccccc2)c1`, 18.9%.

On to `CCN(c1ccccc1)S(=O)(=O)c1ccc(C(=O)Nc2nccs2)cc1`, for which the inhibition was -4.3%. For `FC(F)(F)c1cc(-c2cccs2)nc(NCc2ccco2)n1` the value was 20.5%; for `CC(C)c1ccc(Nc2ncccc2C#N)cc1`, 22.2%. In the case of `CCOc1ccc(N(CC(=O)NC2CCCCCC2)S(=O)(=O)c2c(C)[nH]c(=O)[nH]c2=O)cc1` it was 25.2%. Turning to `O=C(Nc1cccc(-c2nc3ncccc3o2)c1)c1ccco1`, the inhibition is 5.2%. With `O=C1N=C(N2CCOCC2)S/C1=C\C=C/c1ccccc1`, the inhibition was 10.8%.

Regarding `CCOc1ccccc1NC(=O)CCc1ccc(C)o1`, the inhibition was 90.7% (active). In the case of `O=C(OC1CCCCC1=O)c1cccc(S(=O)(=O)NCc2ccccc2)c1` (centres undefined) it was 41.1%.

On to `CCc1nn(-c2cc(Oc3cccc4ccccc34)nc(-c3ccccc3)n2)c(N)c1C#N`, for which the inhibition was 0.4%.

For `C/C(=N\NC(=O)c1nc(C)cc(C)n1)c1ccccc1`, the inhibition is -4%.

As to `O=C(Nc1cccc(Cl)c1)Nc1nnc(-c2ccccc2)o1`, the inhibition was 12.7%. In the case of `CN1C(=O)c2ccc(NC(=O)C3CCCCC3)cc2C1=O` it was -0.4%; in that of `Cc1ccccc1N1CC(c2nc3ccccc3[nH]2)CC1=O` (centres undefined), 81.9% (active). Take `CCOC(=O)CSc1nnc(-c2ccco2)n1C`: the inhibition is -5.6%. For `COC(=O)CNS(=O)(=O)c1ccc(OC)cc1` the value was 10.3%; for `Cc1ccc(Cc2cncc(O)c2)cc1S(=O)(=O)O`, 1.6%.

On to `Cc1oc(-c2cccc(Cl)c2)[n+]([O-])c1C`, for which the inhibition is -4.8%. For `Cc1cc(C)c2nc(N3CCCC3)c(C#N)cc2c1` the value was -2.3%; for `CCOc1ccc(C(CCc2ccccc2)NC(=O)c2ccc(OC)c(OC)c2)cc1OCC` (centres undefined), 56.7% (active); for `COc1ccccc1C(=O)Oc1ccc(N2C(=O)CCC2=O)cc1`, -7.5%. In the case of `CSCc1cc(N(C)C)nc(SCc2ccc(Cl)cc2Cl)n1` it was 40.2%.

In the case of `C=CCOC(=O)C1=C(C)NC(C)=C(C(=O)OCC=C)C1c1cccs1`, the inhibition is 77% (active). Turning to `O=C(CSc1nnc(-c2ccoc2)o1)N1CCOCC1`, the inhibition was -14.6%. As for `O=C(NCCCCO)C(F)(F)C(F)(F)C(F)(F)C(=O)NCCCCO`, the inhibition was 9.4%. In the case of `Clc1ccc(CSc2nnc([C@@H]3CCCN3)o2)cc1` it was 97.9% (active); in that of `CN1CCN(S(=O)(=O)c2ccc3[nH]cc(C(=O)O)c(=O)c3c2)CC1`, 3.6%; in that of `COc1ccc(Cl)cc1C(=O)NCC#N`, -3.6%.

Source of the values: PubChem BioAssay AID778 (Sanford-Burnham Center for Chemical Genomics, 2007).
